# Data: PubChem BioAssay AID1259421 (Broad Institute, 2018)
# Several values for one entry are separate records, joined by “and”; a condition that tells them apart may be missing. Identical values can stand only once. Among all 6,400 compounds or so, about 610 (9.5%) were called active. No stated cut-off is given here; in the data, active means activity change below about -70%; inconclusive means no clear call, values can overlap the other calls; inactive means above that. The sample as a whole holds a higher share of actives than the screen did. Some compounds were tested as several samples or in several runs, with calls that do not always agree. Where a SMILES comes first, the peptide text is derived from it.
# Assay: T. gondii ME49Luc in HeLa cells, luciferase assay, 72 h, no IFN-y (AID 1259421)
# Conditions: stronger effect = lower value, concentration not given here
row,Structure (SMILES),"activity change, negative = inhibition"
1,COc1ccc2c(c1OC)CN1CCc3cc4c(cc3C1C2)OCO4 (stereo unspecified),15.2% (inactive)
2,O=C1CC[C@@]2(O)[C@H]3Cc4ccc(O)c5c4C2(CCN3CC2CC2)[C@H]1O5,-9.85% (inactive)
3,NC[C@H](CC(=O)O)c1ccc(Cl)cc1,3.97% (inactive)
4,COC(=O)N1CCN(C(=O)Cc2ccc(Cl)c(Cl)c2)C(CN2CCCC2)C1 (stereo unspecified),6.7% (inactive)
5,CC(C)(c1ccc(OCC2CO2)cc1)c1ccc(OCC2CO2)cc1 (stereo unspecified),9.89% (inactive)
6,CCCCCCCCCOc1ccc2[nH]cc(CCN)c2c1,7.94% (inactive)
7,CCC1C(C)=NN=C(c2ccc(OC)c(OC)c2)c2cc(OC)c(OC)cc21 (stereo unspecified),6.78% (inactive)
8,Clc1ccc(C2=CCCC3CCC2N3)cn1 (stereo unspecified),12.4% (inactive) and -82.3% (active)
9,CN1C2CCC1CC(OC(=O)c1cc(Cl)cc(Cl)c1)C2 (stereo unspecified),-1.24% (inactive) and 2.27% (inactive)
10,C[C@H]1CCC/C=C/[C@@H]2C[C@H](O)C[C@H]2[C@H](O)/C=C/C(=O)O1,-94.5% (active)
11,N[C@]1(C(=O)O)CC[C@@H](C(=O)O)C1 (racemic),3.76% (inactive)
12,CC(C)(O)C(=O)Nc1ccc([N+](=O)[O-])c(C(F)(F)F)c1,5.88% (inactive)
13,O=C(CCCN1CCC2(CC1)C(=O)N(Cc1cccc(F)c1)CN2c1ccccc1)c1ccc(F)cc1,10% (inactive) and -81.6% (active)
14,COC(=O)C[C@@](O)(CCC(C)(C)O)C(=O)O[C@@H]1C(OC)=C[C@]23CCCN2CCc2cc4c(cc2[C@@H]13)OCO4,-83.3% (active)
15,COc1cc([C@@H]2c3cc4c(cc3[C@H](OC(C)=O)[C@H]3COC(=O)[C@H]23)OCO4)cc(OC)c1OC,-81.6% (active)
16,C[C@H](N)Cc1ccccc1,4.68% (inactive)
17,O=C1CC2OCC=C3CN4CC[C@]56c7ccccc7N1C5[C@H]2[C@H]3CC46 (stereo partly specified),15.9% (inactive) and 2.19% (inactive)
18,CN(C(=O)Cc1ccc(Cl)c(Cl)c1)[C@H](CN1CCCC1)c1ccccc1,8.8% (inactive) and 17.5% (inactive)
19,O=C(O[C@H]1CN2CCC1CC2)N(Cc1cc(F)c(F)c(F)c1)c1cccc(F)c1,16.6% (inactive)
20,CC1(C)CC[C@]2(C(=O)O)CC[C@]3(C)[C@H](C(=O)C=C4[C@@]5(C)C=C(C#N)C(=O)C(C)(C)[C@@H]5CC[C@]43C)[C@@H]2C1,-98.8% (active)
21,O=C1NC(=S)NC(=O)C1C(=O)Nc1ccccc1,57.2% (inactive)
22,CCC[C@@H]1CC2=CC(=O)CC[C@]2(C)[C@H]2CC[C@@]3(C)[C@@H](CC[C@@]3(O)CCC(=O)O)[C@H]12,17.5% (inactive)
23,O=c1[nH]c2ccc(Cl)cc2c(N[C@@H]2CN3CCC2CC3)c1-c1nc2ccccc2[nH]1,-83.1% (active)
24,CCC(C)C(=O)O[C@H]1[C@H](O)C2C(CN3CC(C)CCC3[C@@]2(C)O)C2C[C@]34O[C@]5(O)C(OC(=O)C(C)(O)CC)CC[C@@]3(C)C5C(OC(C)=O)[C@@H](OC(C)=O)C4[C@@]21O (stereo partly specified),1.67% (inactive)

row,Structure (SMILES),"activity change, negative = inhibition"
1,CCC(Oc1ccc(Cl)cc1)C(=O)OC1CC2CCC(C1)N2C (stereo unspecified),-2.85% (inactive) and -12.4% (inactive)
2,CCc1cccc(CC)c1NC1=NCCN1,5.66% (inactive)
3,Cc1cccc(Cc2cnc[nH]2)c1C,32.1% (inactive)
4,COC1(C[S@@](=O)c2ccccc2)CCN(CCc2c[nH]c3ccc(F)cc23)CC1,22.1% (inactive)
5,C1CN2CCC1CC2,14.5% (inactive)
6,O=C(O)C(Cl)Cl,30.7% (inactive)
7,CC(CO)NC(=O)C1C=C2c3cccc4[nH]cc(c34)C[C@H]2N(C)C1 (stereo partly specified),15.2% (inactive) and -0.618% (inactive)
8,C[C@]12CC[C@H]3[C@@H](CCC4=CC(=O)CC[C@@H]43)[C@@H]1CC[C@@H]2O,-79.7% (active)
9,N#CC(C#N)=NNc1cccc(Cl)c1,9.63% (inactive)
10,CCCCC(CC)COC(=O)c1ccccc1C(=O)OCC(CC)CCCC (stereo unspecified),9.98% (inactive)
11,C=C1CCC2(O)C3Cc4ccc(O)c5c4C2(CCN3CC2CC2)C1O5 (stereo unspecified),12.3% (inactive)
12,CCCC[N+]1(C)[C@@H]2CC(OC(=O)[C@@H](CO)c3ccccc3)C[C@H]1[C@@H]1O[C@@H]12 (stereo partly specified),2.27% (inactive)
13,Oc1ccc2c3c1OC1[C@@H](O)CC[C@@]4(O)[C@@H](C2)N(CC2CCC2)CC[C@]314 (stereo partly specified),3.08% (inactive)
14,Fc1ccc(C(OCCN2CCN(CCCc3ccccc3)CC2)c2ccc(F)cc2)cc1,-67.4% (inactive) and 5.82% (inactive)
15,CN1C(=O)[C@@H](NC(=O)c2cc3ccccc3[nH]2)N=C(c2ccccc2)c2ccccc21,-59.5% (inactive)
16,CCCCCCCCCCCCC/C=C/[C@@H](O)[C@@H](N)COP(=O)(O)OCC[N+](C)(C)C,-1.29% (inactive)
17,NCCc1cccc(O)c1,-9.36% (inactive)
18,CN(C)c1ccc(/C=C2\CCCN=C2c2cccnc2)cc1,-1.7% (inactive) and -12.2% (inactive)
19,C[C@]12CCC3C(CC[C@]4(O)C[C@@H](O)CC[C@]34C=O)[C@@]1(O)CCC2C1=CC(=O)OC1 (stereo partly specified),-72.5% (active) and -88.8% (active)
20,COc1ccc2c(c1OC)C(=O)O[C@@H]2[C@H]1c2cc3c(cc2CCN1C)OCO3,2.97% (inactive)
21,NCCc1ccccn1,26.7% (inactive) and 12% (inactive)
22,C=C1[C@@H](C)[C@H]2[C@H](Cc3ccccc3)NC(=O)[C@]23OC(=O)/C=C\[C@H](O)CCC[C@@H](C)C/C=C/[C@H]3[C@@H]1O,-85.5% (active)
23,COC1=CC(=O)OC(/C=C/c2ccccc2)C1 (stereo unspecified),9.89% (inactive)
24,O=C(Nc1ccncc1)C(=O)c1cn(Cc2ccc(Cl)cc2)c2ccccc12,-75.2% (active)

row,Structure (SMILES),"activity change, negative = inhibition"
1,COc1ccc2c(c1O)-c1cc(O)cc3c1[C@@H](C2)N(C)CC3,-5.61% (inactive)
2,C[C@]12CCC(=O)C=C1CCC1C2CC[C@@]2(C)C1CC[C@H]2O (stereo partly specified),2.85% (inactive)
3,C[C@]12C=CC(=O)C=C1CCC1C2CC[C@]2(C)C(=O)CCC12 (stereo partly specified),3.57% (inactive)
4,O=C(O)C(=O)CBr,-21.8% (inactive)
5,O=C(NC(=O)c1c(F)cccc1F)Nc1cc(Cl)c(OC(F)(F)C(F)C(F)(F)F)cc1Cl (stereo unspecified),-81.8% (active) and -81.1% (active)
6,N[C@@H](Cc1ccc(O)cc1)C(=O)NCC(=O)NCC(=O)O (H-Tyr-Gly-Gly-OH),-5.06% (inactive)
7,C[N+]1(C)CCc2cc3c(cc2[C@H]1C1OC(=O)c2c1ccc1c2OCO1)OCO3 (stereo partly specified),9.96% (inactive)
8,CO[C@H]1[C@H](O)[C@@H](O[C@H]2CC[C@]3(C=O)C4CC[C@]5(C)[C@@H](C6=CC(=O)OC6)CC[C@]5(O)C4CC[C@@H]3C2)O[C@@H](C)[C@@H]1O (stereo partly specified),-88% (active)
9,O=C1CCC[C@@H]2[C@@H]3CCCN4CCC[C@H](CN12)[C@@H]34,15.2% (inactive)
10,OC12C3C4CC5C6C4C1C6C(C53)N2CCc1cccc(F)c1 (stereo unspecified),18.7% (inactive) and 6.8% (inactive)
11,O=C1NC(=O)c2c1c1c3ccccc3n3c1c1c2c2ccccc2n1C1CCC3O1,-71.9% (active)
12,c1ccc2sc(C3(N4CCCC4)CCCCC3)cc2c1,3.78% (inactive)
13,CC[C@@H]1[C@@H](C)O[C@@](O)([C@@H](C)[C@H](O)[C@H](C)[C@H]2OC(=O)/C=C/C=C/[C@H](C)[C@H]([C@@H](C)[C@@H](O)[C@H](C)[C@@]3(O)C[C@@H](O[C@H]4C[C@H](O)[C@H](O)[C@H](C)O4)[C@H](CC)[C@@H](C)O3)OC(=O)/C=C/C=C/[C@H]2C)C[C@H]1O[C@H]1C[C@H](O)[C@H](O)[C@H](C)O1,-83.6% (active)
14,Cc1ccccc1-n1c(CF)nc2ccc(N)cc2c1=O,11.5% (inactive)
15,CCCC(C)C1(CC)C(=O)NC(=O)NC1=O (stereo unspecified),19.8% (inactive)
16,CC(C)(C)NCC(O)c1ccc(O)cc1Cl (stereo unspecified),-2.47% (inactive)
17,CCNC(=O)C1OC(n2cnc3c(N)ncnc32)C(O)C1O (stereo unspecified),1.34% (inactive)
18,CCC1/C=C/C=C/C[C@H](C)[C@@H](O)[C@](C)(O)C(=O)[C@@H](C)[C@H](O)[C@@H](C)C(=O)[C@H](C)[C@@H](O)[C@H](C)/C=C/C(=O)OC2[C@@H](C)C(CC1)OC1(CC[C@@H](C)C(C[C@H](C)O)O1)[C@@H]2C (stereo partly specified),-89.1% (active)
19,C[C@]12CCC(=O)C=C1CCC1C2CC[C@@]2(C)C1CC[C@@H]2O (stereo partly specified),-78.3% (active) and -86.2% (active)
20,CN1[C@@H]2CC[C@H]1CC(OC(=O)N1Cc3ccccc3NC1=O)C2 (stereo partly specified),15% (inactive) and 8.45% (inactive)
21,N#Cc1ccccc1-c1cc(-c2ccccn2)cn(-c2ccccc2)c1=O,3.7% (inactive)
22,COC[C@H]1OC(=O)c2coc3c2[C@@]1(C)C1=C(C3=O)C2CCC(=O)[C@@]2(C)C[C@H]1OC(C)=O (stereo partly specified),-5.28% (inactive)
23,CC1(C)C(=O)[C@@H]2O[C@@H]2[C@@]2(C)C1C[C@@H](O)[C@]1(C)C2CC[C@@]2(C)[C@H](c3ccoc3)OC(=O)C3OC321 (stereo partly specified),20.5% (inactive)
